Test results taken from PubChem BioAssay AID1159580 (chemical genetic matrix, 2015).
Values joined by “and” are separate entries in the source; they are usually repeats but may differ in a detail not shown here. Identical values can stand only once. Among all 5,500 compounds or so, about 2,000 (36%) were called active. Not shown: some 18% with an inconclusive outcome. Cut-off read from the data, not from the text of the source: active = normalized growth mostly below about 0.91 (no sharp cut-off); inconclusive = no clear call, values can overlap the other calls; inactive = mostly above about 0.92. The list shows a part of the results.

Assay: chemical genetic growth profiling, strain panel (AID 1159580);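 note: tested at 20 µM; growth read once vehicle control cultures reached saturation at 30 °C; 1 = growth at the plate median or of vehicle wells; lower values mean less growth of the strain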
Details: S. cerevisiae deletion strains, growth OD

Measured: normalized growth

COc1cc2c(cc1OC)[C@@H]1C(=O)c3ccc(OC)c(CC=C(C)C)c3O[C@@H]1CO2
inactive: locus YAL013W, strain DEP1, active compounds read low 1.03 | locus YAL021C, strain ccr4, active compounds read low 1.06 | locus YAL026C, strain drs2, active compounds read low 1.04 | locus YAL030W, strain snc1, active compounds read low 1.02 | locus YBL061C, strain skt5, active compounds read low 1.02 | locus YBR009C, strain hhf1, active compounds read low 1.01 | locus YBR021W, strain FUR4, active compounds read low 1.03 | locus YBR023C, strain chs3, active compounds read low 1.02 | locus YBR171W, strain sec66, active compounds read low 1.05 | locus YBR229C, strain ROT2, active compounds read low 1.02 | locus YBR231C, strain swc5, active compounds read low 1.05 | locus YBR279W, strain paf1, active compounds read low 1.01 | locus YCL011C, strain gbp2, active compounds read low 1.02 | locus YCL016C, strain dcc1, active compounds read low 1.02 | locus YCL029C, strain bik1, active compounds read low 1.02 | locus YCL061C, strain MRC1, active compounds read low 0.987 | locus YCL069W, strain vba3, active compounds read low 1.03 | locus YCR088W, strain abp1, active compounds read low 1.02 | locus YDL005C, strain med2, active compounds read low 1.02 | locus YDL035C, strain GPR1, active compounds read low 1.06 | locus YDL040C, strain nat1, active compounds read low 1.02 | locus YDL074C, strain BRE1, active compounds read low 1.05 | locus YDL101C, strain DUN1, active compounds read low 1.01 | locus YDL185W, strain tfp1, active compounds read low 1.02 | locus YDL192W, strain arf1, active compounds read low 1.04 | locus YDR001C, strain nth1, active compounds read low 1.02 | locus YDR069C, strain doa4, active compounds read low 1.03 | locus YDR101C, strain arx1, active compounds read low 1.03 | locus YDR137W, strain rgp1, active compounds read low 0.892 | locus YDR159W, strain sac3, active compounds read low 1.02 | locus YDR162C, strain NBP2, active compounds read low 1.01 | locus YDR195W, strain ref2 1.06 | locus YDR297W, strain sur2, active compounds read low 1.02 | locus YDR318W, strain mcm21, active compounds read low 1.01 | locus YDR334W, strain swr1, active compounds read low 1.02 | locus YDR335W, strain msn5, active compounds read low 1.03 | locus YDR388W, active compounds read low 1.02 | locus YDR392W, strain spt3, active compounds read low 0.813 | locus YDR502C, strain sam2, active compounds read low 1.01 | locus YEL003W, strain gim4, active compounds read low 1.03 | locus YEL037C, strain rad23, active compounds read low 1.01 | locus YEL061C, strain CIN8 (second series), active compounds read low 1.03 | locus YEL061C, strain CIN8, active compounds read low 1.04 | locus YER015W, strain faa2, active compounds read low 1.04 | locus YER016W, strain bim1, active compounds read low 1.03 | locus YER110C, active compounds read low 1 | locus YER111C, strain swi4, active compounds read low 1.02 | locus YER155C, strain BEM2 (second series), active compounds read low 1.03 | locus YER155C, strain BEM2, active compounds read low 0.993 | locus YER167W, strain BCK2, active compounds read low 1.01 | locus YFR010W, strain ubp6, active compounds read low 1.03 | locus YGL078C, strain dbp3, active compounds read low 1.01 | locus YGL086W, strain mad1, active compounds read low 0.999 | locus YGL167C, strain pmr1, active compounds read low 1.03 | locus YGL173C, strain kem1, active compounds read low 1.04 | locus YGL227W, strain vid30, active compounds read low 1.03 | locus YGL240W, strain doc1, active compounds read low 1.03 | locus YGL248W, strain PDE1, active compounds read low 1.02 | locus YGL253W, strain hxk2, active compounds read low 1.04 | locus YGR078C, strain PAC10, active compounds read low 1.05 | locus YGR135W, strain pre9, active compounds read low 1.02 | locus YGR252W, strain gcn5, active compounds read low 0.994 | locus YHR013C, strain ard1, active compounds read low 1.14 | locus YHR027C, strain rpn1, active compounds read low 1.03 | locus YHR030C, strain SLT2, active compounds read low 1.02 and 1.03 | locus YHR079C, strain IRE1 (second series), active compounds read low 0.997 | locus YHR079C, strain IRE1, active compounds read low 1.02 | locus YHR094C, strain hxt1, active compounds read low 1.01 | locus YHR129C, strain ARP1, active compounds read low 1.04 | locus YHR142W, strain chs7, active compounds read low 1.01 | locus YHR200W, strain rpn10, active compounds read low 1.01 | locus YIL066C, strain RNR3, active compounds read low 1.01 | locus YIL073C, strain SPO22, active compounds read low 1.1 | locus YIL125W, strain kgd1, active compounds read low 0.995 | locus YIR030C, strain dcg1, active compounds read low 0.998 | locus YJL092W, strain hpr5, active compounds read low 1.03 | locus YJL095W, strain BCK1 (second series), active compounds read low 1.02 | locus YJL095W, strain BCK1, active compounds read low 1.04 and 1.05 | locus YJL115W, strain asf1, active compounds read low 1.03 | locus YJL129C, strain trk1, active compounds read low 0.953 | locus YJL134W, strain LCB3, active compounds read low 1.02 | locus YJL154C, strain vps35, active compounds read low 1.03 | locus YJL164C, strain tpk1, active compounds read low 1 | locus YJL166W, strain qcr8, active compounds read low 1.03 | locus YJL168C, strain set2, active compounds read low 1 | locus YJL187C, strain SWE1 (second series), active compounds read low 1 | locus YJL187C, strain SWE1, active compounds read low 1.04 | locus YJR066W, strain TOR1, active compounds read low 0.982 | locus YKL009W, strain mrt4, active compounds read low 1.04 | locus YKL068W, active compounds read low 0.999 | locus YKL085W, strain MDH1 (second series), active compounds read low 0.999 | locus YKL085W, strain MDH1, active compounds read low 0.999 | locus YKL160W, strain elf1, active compounds read low 1.02 | locus YKL190W, strain CNB1, active compounds read low 1.04 | locus YKR001C, strain vps1, active compounds read low 0.934 | locus YKR026C, strain gcn3, active compounds read low 1 | locus YKR091W, strain srl3, active compounds read low 1.02 | locus YLL001W, strain dnm1, active compounds read low 1.03 | locus YLL026W, active compounds read low 1.03 | locus YLL041C, strain sdh2, active compounds read low 1.02 | locus YLR027C, strain aat2, active compounds read low 1.02 | locus YLR039C, strain RIC1, active compounds read low 0.846 | locus YLR058C, strain SHM2, active compounds read low 1 | locus YLR102C, strain apc9, active compounds read low 1.01 | locus YLR113W, strain HOG1, active compounds read low 0.988 | locus YLR221C, strain rsa3, active compounds read low 1.01 | locus YLR258W, strain gsy2, active compounds read low 1.03 | locus YLR262C, strain YPT6 (second series), active compounds read low 0.91 | locus YLR268W, strain sec22, active compounds read low 1.05 | locus YLR320W, strain mms22, active compounds read low 1.02 | locus YLR330W, strain CHS5, active compounds read low 1.01 | locus YLR342W, strain FKS1, active compounds read low 1.02 | locus YLR357W, strain rsc2, active compounds read low 1.02 | locus YLR370C, strain arc18, active compounds read low 1.02 | locus YLR371W, strain rom2, active compounds read low 1.04 | locus YLR384C, strain iki3, active compounds read low 1.02 | locus YLR418C, strain cdc73, active compounds read low 1.01 | locus YML016C, strain PPZ1, active compounds read low 1.01 | locus YML032C, strain rad52, active compounds read low 1 | locus YML120C, strain ndi1, active compounds read low 1.01 | locus YML124C, strain tub3, active compounds read low 1.01 | locus YMR058W, strain fet3, active compounds read low 1.03 | locus YMR078C, strain ctf18, active compounds read low 1.01 | locus YMR125W, strain sto1, active compounds read low 1.03 | locus YMR129W, active compounds read low 1.02 | locus YMR205C, strain PFK2, active compounds read low 0.993 | locus YMR223W, strain ubp8, active compounds read low 1.02 | locus YMR231W, strain pep5, active compounds read low 1.02 | locus YMR263W, strain SAP30, active compounds read low 1.03 | locus YMR307W, strain GAS1, active compounds read low 1.08 | locus YNL067W, strain RPL9B, active compounds read low 1.04 | locus YNL071W, strain lat1, active compounds read low 1.01 | locus YNL153C, strain GIM3, active compounds read low 1.04 | locus YNL183C, strain NPR1, active compounds read low 0.974 | locus YNL209W, strain ssb2, active compounds read low 1.03 | locus YNL233W, strain BNI4, active compounds read low 0.984 | locus YNL248C, strain rpa49, active compounds read low 1.05 | locus YNL250W, strain rad50, active compounds read low 0.961 | locus YNL271C, strain bni1, active compounds read low 1.01 | locus YNL298W, strain CLA4, active compounds read low 1.01 | locus YNL307C, strain MCK1, active compounds read low 0.999 | locus YNL322C, strain KRE1 (second series), active compounds read low 1.01 | locus YNL322C, strain KRE1, active compounds read low 1.02 | locus YNR049C, strain mso1, active compounds read low 1.04 | locus YNR052C, strain pop2, active compounds read low 1.03 | locus YOL012C, strain htz1 1.26 | locus YOL147C, strain pex11, active compounds read low 1 | locus YOR001W, strain rrp6, active compounds read low 1.04 | locus YOR061W, strain CKA2, active compounds read low 1.02 | locus YOR069W, strain VPS5, active compounds read low 1.01 | locus YOR070C, strain gyp1, active compounds read low 1.02 | locus YOR080W, strain dia2, active compounds read low 1.04 | locus YOR083W, strain WHI5, active compounds read low 1.02 | locus YOR106W, strain vam3, active compounds read low 1.05 | locus YOR136W, strain idh2, active compounds read low 1.03 | locus YOR144C, strain elg1, active compounds read low 1.01 | locus YOR184W, strain ser1, active compounds read low 1.05 | locus YOR231W, strain MKK1, active compounds read low 1.04 | locus YOR265W, strain rbl2, active compounds read low 1.02 | locus YOR270C, strain vph1, active compounds read low 1.06 | locus YOR290C, strain snf2, active compounds read low 1 | locus YOR316C, strain cot1, active compounds read low 0.992 | locus YPL051W, strain arl3, active compounds read low 1.01 | locus YPL078C, strain atp4, active compounds read low 1.03 | locus YPL106C, strain sse1, active compounds read low 1.1 | locus YPL240C, strain hsp82, active compounds read low 1.02 | locus YPL256C, strain CLN2, active compounds read low 1.03 | locus YPR119W, strain clb2, active compounds read low 1.01 | locus YPR141C, strain kar3, active compounds read low 1 | locus YPR163C, strain tif3, active compounds read low 0.997 | locus YPR167C, strain met16, active compounds read low 1.01 | strain wtn01, active compounds read low 1.01
